From PubChem BioAssay AID686978 (National Center for Advancing Translational Sciences (NCATS), 2013)
Screen size: about 420,000 compounds; about 64,000 (15%) were called active. Inconclusive results (about 27%) are left out. These entries were drawn from the full list. Values without a mark were called inactive. Calls come from the whole dose curve; as a rule, active = well fitted inhibition curve with a large enough effect; inconclusive = small, poorly fitted or top-dose-only effect; inactive = flat fitted curve, though single readings scatter.

experiment: qHTS for Inhibitors of human tyrosyl-DNA phosphodiesterase 1 (TDP1): qHTS in cells in absence of CPT; conditions: DT40 Tdp1-/- hTDP1 cells, no CPT, ATP luminescence, 48 h; activity change, negative = growth inhibition: at 46.2 µM (top of the series); note: nearly all actives have a fitted effect of over 55% in size
Procedure, shortened: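 Seeded 400 DT40-hTDP1 cells/well (vehicle DMSO, no 20 nM CPT); pinned compounds; ≥48 hr at 37 °C; CellTiter-Glo luminescence as viability measure.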
% is set by controls: 0 for no effect and ±100 for the full control effect; potency is the fitted concentration of half-maximal effect.

| SMILES | activity change, negative = growth inhibition [%] | Potency |
| --- | --- | --- |
| CC1CC(C)(C)NC(=S)N1CCC(=O)N1CCN(Cc2ccccc2)CC1 (stereo not drawn) | -5.4 | – |
| CC(OC(=O)CN1C(=O)COc2ccccc21)C(=O)NCc1ccc(F)cc1 (stereo not drawn) | -11.9 | – |
| CCCS(=O)(=O)NCc1c(C)ncc2c1CCN(C(=O)c1ccc(F)c(F)c1)C2 | 2.82 | – |
| CC(=O)Oc1ccc(-c2nc3c(C)cccc3c(=O)o2)cc1 | -8.38 | – |
| Cc1ccc(C(=O)CCC(=O)N(C)CC(=O)Nc2c(Cl)cccc2Cl)cc1 | -20.5 | – |
| O=C(COC(=O)c1ccccc1OCCOc1ccccc1)Nc1cccc(Br)c1 | -20.2 | – |
| CCCn1c(C)cc(/C=C(\C#N)C(=O)OCC(=O)N(C)c2c(N)n(Cc3ccccc3)c(=O)[nH]c2=O)c1C | -27.5 | – |
| COc1ccc(CCNc2ncnc3nc[nH]c23)cc1OC | – | 11.6 µM (active) |
| c1ccc2c(c1)CSc1sccc1C2=C1CCNCC1 | – | 16.4 µM (active) |
| O=C(Cn1nc(Cc2cccnc2)c2ccccc2c1=O)NCC1CCCO1 (stereo not drawn) | -3.45 | – |
| Cc1ccccc1C(OCCN(C)C)C1CCCCC1 (stereo not drawn) | – | 29.1 µM (active) |
| Nc1nc(/C(=C/CC(=O)O)C(=O)N[C@@H]2C(=O)N3C(C(=O)O)=CCS[C@H]23)cs1 | 2.06 | – |
| COc1ccc(Cc2nc3ccc(C(=O)N4CCC(N(C)C)C4)cc3o2)cc1 (stereo not drawn) | 9.41 | – |
| CC(C)[C@H](NC(=O)N1CC(=O)Nc2ccccc21)C(=O)N[C@@H](Cc1c[nH]c2ccccc12)C(=O)O | 0.876 | – |
| O=c1c2ccccc2nc2n1C(CSc1ccc(F)cc1)CN2 (stereo not drawn) | -11.3 | – |
| O=S(=O)(c1ccccc1)N(CC(O)CN1CCCCC1)c1ccccc1 (stereo not drawn) | -22.7 | – |
| Cc1ccc(S(=O)(=O)N2CCCCC2)cc1NC(=O)[C@@H]1CCCN1C(=O)c1cccs1 | 14.1 | – |
| Cc1cc(NCc2cccnc2)no1 | -4.16 | – |
| S=C(Nc1ccc(Cl)cc1Cl)N1CCCC1 | 13.4 | – |
| COc1ccc(S(=O)(=O)NCCCCOc2ccc(Cl)cc2)cc1 | – | 2.06 µM (active) |
| O=C(COc1cccc2c1CCNC2=O)NC1CCCCC1 | 11.4 | – |
| CCOC(=O)C1CCc2nc3ccccc3c(=O)n21 (stereo not drawn) | – | inactive |
| CN(N)c1nc(N2CCCC2)nc(N2CCCC2)n1 | -15.5 | – |
| CC1(C)Oc2ccc3ccc(=O)oc3c2/C(=C/NCCO)C1=O | -13.1 | – |
| CCN(CC(=O)Nc1ccccc1C(F)(F)F)C(=O)C1CCN(C(=O)Nc2ccccc2)CC1 | 26.8 | – |
| COc1cc(NC(=O)c2ccc(CNc3c(N4CCCC4)c(=O)c3=O)cc2)cc(OC)c1OC | -25.3 | – |
| Cc1ccc(C(c2sc3nc(C)nn3c2O)N2CCN(c3ccccc3)CC2)cc1 (stereo not drawn) | -13.8 | – |

| SMILES | activity change, negative = growth inhibition [%] | Potency |
| --- | --- | --- |
| CCC(C)[C@H](NC(=O)N1c2ccccc2NC(=O)[C@@H]1C(C)C)C(=O)N[C@@H](Cc1ccccc1)C(=O)O (stereo partly drawn) | -4.99 | – |
| O=C(CN1C(=O)NC2(CCCCC2)C1=O)NCCc1c[nH]c2ccccc12 | -15.7 | – |
| CC1CN(C(=S)Nc2cccc(F)c2)CC(C)O1 (stereo not drawn) | -12.5 | – |
| Cc1cc(C(F)(F)F)c(C#N)c(SCC(=O)NC2CC2)n1 | -5.72 | – |
| CCCCOc1ccc(C(=O)NCc2ccncc2)cc1 | -49 | – |
| Cc1ccc(CCNC(=O)c2ccc3c(c2)N(Cc2cc(C)ccc2C)C(=O)c2ccccc2S3=O)cc1 (stereo not drawn) | – | 11.6 µM (active) |
| CC(C)(C)NC(=O)CN1CCC(NC(=O)C23CC4CC(CC(C4)C2)C3)CC1 | -4.57 | – |
| COc1ccc(CNC(=O)COC(=O)C2=Cc3ccccc3OC2)cc1 | -21.4 | – |
| CSCCC(Nc1nc2ccccc2s1)C(=O)O (stereo not drawn) | -13.3 | – |
| COc1ccc(CNC(=O)COC(=O)CCS(=O)(=O)c2ccc(C)cc2)cc1OC | 1.8 | – |
| CCN1CCN(c2nc(Nc3cc(OC)ccc3OC)nc(Nc3cc(OC)ccc3OC)n2)CC1 | – | 23.1 µM (active) |
| COc1cccc(-c2nc(S(=O)(=O)c3ccc(C)cc3)c(NCc3ccccc3)o2)c1 | – | 18.4 µM (active) |
| COc1ccc(CCNS(=O)(=O)c2ccc(C(=O)NCc3ccco3)cc2)cc1OC | -12.5 | – |
| C[n+]1cccc(C(=O)O)c1 | -1.14 | – |
| Cc1cc(/C=N/n2cnnc2)c(C)n1-c1cccc(C(=O)O)c1 | -0.81 | – |
| Cn1ncc([N+](=O)[O-])c1C(=O)Nc1cc(Cl)ccc1Cl | -5.68 | – |
| O=C(COc1ccccc1)NCc1ccc2c(c1)OCO2 | -28.8 | – |
| COCOCCn1cc(CN2CCS(=O)(=O)N(Cc3ccc(-c4ccccc4)cc3)C(CC(C)C)C2=O)nn1 (stereo not drawn) | – | 18.4 µM (active) |
| O=C1c2ccccc2C(=O)N1CCC(O)C[N+](=O)[O-] (stereo not drawn) | -15.4 | – |
| CC(C)c1nnc(NC(=O)C2CC(=O)N(CCc3ccc(F)cc3)C2)s1 (stereo not drawn) | -1.1 | – |
| Cc1ccc(S(=O)(=O)N2[C@@H](Cc3ccccc3)CO[C@H]2CC(=O)OCc2ccccc2)cc1 | – | 23.1 µM (active) |
| Cc1ccc(C)c(Nc2nnc(-c3ccc(C)c(S(=O)(=O)N4CCCCC4)c3)c3ccccc23)c1 | – | 9.2 µM (active) |
| CCOC(=O)c1nnn(CC(=O)NC(=O)Nc2ccccc2F)c1C(=O)OCC | -18.3 | – |
| COc1cccc(Oc2ccc(N)cc2)c1 | 4.38 | – |
| COc1ccc(OC)c(C(=O)NC2CCCc3c2cnn3-c2cc(C)cc(C)c2)c1 (stereo not drawn) | – | 16.4 µM (active) |
| Cc1cc(NC(=O)/C=C/C(=O)N(c2ccccc2C)C(C(=O)NC2CCCC2)c2ccc(F)cc2)no1 (stereo not drawn) | – | 23.1 µM (active) |
